# The supplement of paper PMC3334620
# Over roughly 33,000 sequences, “E-score (-0.5 to 0.5)” has its median near -0.013; the highest 2% begin near 0.3. The sample as a whole holds a higher share of the highest values than the screen did.
# Molecular target: T1, Msn1 (UniProt P22148)
# T1 sequence: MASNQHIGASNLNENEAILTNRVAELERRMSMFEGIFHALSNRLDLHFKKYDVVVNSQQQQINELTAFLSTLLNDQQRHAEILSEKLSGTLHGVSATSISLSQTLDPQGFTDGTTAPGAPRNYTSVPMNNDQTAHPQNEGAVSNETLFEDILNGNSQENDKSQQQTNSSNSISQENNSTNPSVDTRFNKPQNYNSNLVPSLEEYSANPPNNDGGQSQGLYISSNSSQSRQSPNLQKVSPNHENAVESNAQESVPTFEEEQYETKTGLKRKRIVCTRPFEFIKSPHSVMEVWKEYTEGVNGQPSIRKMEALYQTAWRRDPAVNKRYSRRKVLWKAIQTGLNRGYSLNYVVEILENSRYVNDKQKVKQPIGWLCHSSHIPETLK
# Assay: PBM E-score (8-mer binding enrichment) (E-score (-0.5 to 0.5)); higher = stronger / more preferred TF binding
# Conditions: protein concentration: 200 nM; construct: GST-full length
# Summary of the method: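 For each ungapped eight-base word taken together with its reverse complement, the Universal PBM Analysis Suite assigned an E-score. Binding data came from GST-tagged yeast transcription factors, applied at about 100-200 nM, on universal all-10-mer Agilent arrays made double-stranded by primer extension. Fluorescent anti-GST marked bound protein, and scans were normalised with masliner.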
row,Sequence,PBM E-score
1,ACAAATGC,0.304
2,AACTTGGC,-0.0461
3,TGGTCTAA,-0.0904
4,ATGACATC,0.349
5,GACCGTGA,-0.0454
6,ACAAACGG,0.298
7,AGCGGACA,0.359
8,AGTTGTGA,0.137
9,CAAAGACA,0.361
10,TAGACAAA,0.446
11,TATAGATA,0.0139
12,CCATATTC,-0.0353
13,ATGCTGTC,0.0368
14,CCGCTCTA,0.0134
15,TGTCTAAA,0.38
16,AGAACAAG,0.151
17,CCTGACAA,0.202
18,AGATGTCC,0.477
19,CGCTTGTA,0.211
20,CTCCTAGA,-0.0389
21,AAATTGTT,0.143
22,AGACATAC,0.327
23,CCAAGGAC,0.16
24,CAACGACC,-0.156
25,CCACGACA,0.179

row,Sequence,PBM E-score
1,GTTTAAAA,0.0898
2,CGCCAGGC,-0.174
3,ACGAATCA,0.13
4,ATACCTAG,-0.0479
5,AGCATGTA,0.0635
6,CCTCCGGA,0.102
7,AGATTTTG,0.0738
8,ACGTCATA,0.235
9,AGGACAGC,0.078
10,GTGTCTGA,0.185
11,ACACTTGG,-0.0164
12,GGACCGGA,0.113
13,AAGACAAC,0.221
14,ATTCCTCG,0.0159
15,GCAGACCA,-0.0683
16,CAGGCCGC,-0.144
17,CGTGACAG,0.0649
18,AAGGTCCG,-0.0417
19,AAGCCGCA,-0.0983
20,TCACATAA,-0.0221
21,GTACTAGA,0.308
22,AGTTGTCA,0.295
23,ATAATGTA,0.139
24,CGTGTCTC,0.26
25,ACCGATTC,-0.0811

row,Sequence,PBM E-score
1,GCCTAGTA,-0.087
2,ACTATACC,0.0929
3,AAATATGC,-0.0194
4,GACATGGA,0.342
5,AAATGTGT,0.292
6,GCATCCAA,-0.225
7,CTTGGAGA,-0.00816
8,CGTGGACA,0.408
9,GTGTCAAA,0.096
10,CTATGTCC,0.461
11,ACGTCCGA,-0.00037
12,TTGGACAA,0.47
13,CGACAGAC,-0.0767
14,CCACAATA,-0.105
15,CCAACGGA,-0.08
16,AAAGATCC,-0.12
17,TAAGAAAA,0.00824
18,CTCTGTCC,0.34
19,CGGACAAG,0.418
20,AGCAGTTG,-0.0796
21,GAGTACAA,0.262
22,AAACAGTA,-0.0344
23,AGTCATAA,0.0855
24,CATATTCC,0.0363
25,TACATGTA,0.247

row,Sequence,PBM E-score
1,AATAGGAA,0.102
2,AGGTCGCC,-0.164
3,ATCCTATG,-0.0491
4,CCAGGACC,-0.105
5,CTGGTCGC,-0.0171
6,ATTTGGAG,-0.0358
7,ATGCGTTA,-0.0377
8,CGAAGACA,0.259
9,CTTGTACA,0.311
10,AAATACCA,-0.0306
11,AAGACATT,0.414
12,ACATGTGC,0.0743
13,GACCATGC,0.0413
14,CGTGCAGC,-0.0365
15,AATATTGT,0.35
16,GTCATTGA,0.0439
17,GATAGACA,0.331
18,CGTAAGGA,-0.0491
19,GCAGAGCC,-0.149
20,CAATTGTA,0.184
21,ACAATGGG,0.196
22,ACTGCTGG,-0.169
23,GTGTCGTA,0.228
24,GGGTTAGA,-0.178
25,TGCGACAA,0.338

row,Sequence,PBM E-score
1,CCTTGCCG,-0.0395
2,TATACAAA,0.183
3,CACAGACG,-0.0835
4,TCGACAGA,-0.101
5,ACAAATAG,0.322
6,GGAACCCC,-0.334
7,AAAAGACG,0.135
8,ACAAACTG,0.158
9,CTCGGACA,0.44
10,AACTTGAA,0.101
11,GGAATAAA,0.119
12,CTACCTCC,-0.0369
13,CGGACCGA,0.165
14,CGATGTAC,0.169
15,GTAAGCTA,0.0896
16,AGCACATG,-0.0192
17,ACATTTAA,0.324
18,CAGACAAG,0.28
19,ACGACAAC,0.227
20,AGGACTTC,0.243
21,AATAGACA,0.259
22,ACCAGAGC,-0.124
23,CCAGCCCC,-0.304
24,ACATGTAA,0.255
25,AAGGGCGG,-0.21

row,Sequence,PBM E-score
1,CGGACGAA,0.337
2,ACAGGACG,0.0345
3,AATTGTCG,0.362
4,AACAGTAG,-0.0756
5,AGCTGGAG,-0.251
6,ATACAATC,-0.0273
7,GAGGACTA,0.0516
8,CCATTGTA,0.193
9,ACGAGTAT,-0.134
10,CCCGGACA,0.425
11,TCGACAAA,0.378
12,GCTTCCAA,-0.0663
13,GAGCTCGC,-0.0509
14,CCTGCGGA,0.00937
15,GCATGTAC,0.291
16,AAGTACAC,0.192
17,GGTACAAA,0.456
18,ACGTCCTA,0.354
19,AATTGTAT,0.155
20,ATTTGTTG,0.177
21,ATTCGGAC,0.339
22,GGACTTAC,0.273
23,GACGTCAA,-0.00044
24,ATGTCCCC,0.479
25,CCTATCTA,-0.0647

row,Sequence,PBM E-score
1,ACATTAAC,0.254
2,GTCCGAAA,0.312
3,CACTTGTA,0.157
4,GTTTGCCA,-0.0238
5,CTGGGACC,-0.269
6,CACATTCC,0.0503
7,ATATATTC,0.163
8,GTACAAAC,0.421
9,AAATGTTA,0.165
10,CCTGATAG,-0.222
11,AATTCTCT,-0.229
12,AAGGGCAG,-0.102
13,AACATTAC,-0.108
14,ACATACAC,0.207
15,GAGCCCGA,-0.128
16,AGAACTGA,0.0524
17,GAAATACC,-0.0126
18,CCTATGTA,-0.0586
19,AAGTACGG,0.0556
20,AAGCCAGA,0.00654
21,GTTACAAA,0.158
22,ACAACATG,0.0414
